Results from PubChem BioAssay (NCATS).
Where “and” joins values, the source holds several entries; their conditions need not be identical. Equal entries are not always repeated. Inconclusive results are not listed. Calls of active or inactive are those of the source. Calls follow the shape of the dose curve; as a rule, active = well fitted curve in the direction sought with a large enough effect; inconclusive = small, poorly fitted or top-dose-only effect, or another doubt; inactive = no such curve, though single readings can be large; an effect the other way counts as inactive or inconclusive.

Tests used:
[1] = target: Cellular tumor antigen p53 (Homo sapiens) (UniProt P04637); assay: Primary qHTS for small molecule compounds that upregulate eGFP-tagged delta133p53alpha (in N-terminal) cells. (AID 2060322); settings: NCI-H358 eGFP-delta133p53alpha fluorescence, 24 h; activation: hits give high values; also: nearly all actives have a fitted effect of over 75% in size;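 as to activation: 0% = DMSO vehicle and 100% = reference activator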
Sequence of Cellular tumor antigen p53 (Homo sapiens) (P04637 whole entry, looked up): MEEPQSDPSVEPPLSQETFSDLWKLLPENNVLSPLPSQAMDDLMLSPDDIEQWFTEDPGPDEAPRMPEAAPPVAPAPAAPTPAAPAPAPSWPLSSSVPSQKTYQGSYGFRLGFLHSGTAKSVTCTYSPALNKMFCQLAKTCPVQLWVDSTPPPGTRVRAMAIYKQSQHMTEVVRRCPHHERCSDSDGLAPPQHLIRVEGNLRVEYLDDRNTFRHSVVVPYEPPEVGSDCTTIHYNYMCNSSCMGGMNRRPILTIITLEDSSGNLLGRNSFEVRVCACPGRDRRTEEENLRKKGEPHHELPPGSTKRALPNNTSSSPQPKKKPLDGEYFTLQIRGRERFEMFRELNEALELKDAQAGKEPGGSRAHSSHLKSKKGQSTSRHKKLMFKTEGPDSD
How it was run: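 NCI-H358 cells pre-induced 24 h with 10 ng/ml doxycycline to express N-terminal eGFP-delta133p53alpha, then dosed 24 h at 37C without doxycycline; fixed, Hoechst-stained, GFP intensity by laser scanning cytometry, normalized to DMSO (0%) and 57.5 uM 5-azacytidine (100%).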

[2] = BET inhibitor-based combinations targeting novel dependencies in MECOM-rearranged (r) AML: SET-2 cell line (AID 2202231); settings: SET-2 AML cells viability, CellTiter-Glo luminescence, 48 h; viability: hits give low values, concentration not given here; also: nearly all actives have a fitted effect of over 35% in size;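 as to viability: plate controls were DMSO treated cells for no effect and wells without cells for full effect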
How it was run: (§1)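 Here, 11-point titrations of each agent were applied to 500 seeded cells and incubated 48 hr; CellTiter-Glo signal, scaled against DMSO and empty wells, was integrated as AUC, then Z-scored within the individual line.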

[3] = BET inhibitor-based combinations targeting novel dependencies in MECOM-rearranged (r) AML: OCI-AML3 cell line (AID 2202232); settings: CellTiter-Glo luminescence, 48 h; Potency: OCI-AML3 viability; series mostly up to 46 µM; also: nearly all actives have a fitted effect of over 35% in size
How it was run: as §1

[4] = BET inhibitor-based combinations targeting novel dependencies in MECOM-rearranged (r) AML: MV-4-11 cell line (AID 2202233); settings: MV-4-11 AML viability, CellTiter-Glo luminescence, 48 h; series mostly up to 46 µM; also: nearly all actives have a fitted effect of over 45% in size
How it was run: (§2)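 Normalized to DMSO and empty-well controls, the luminescence data from CellTiter-Glo after 48 hr drug exposure were fitted across 11 concentrations. Reported metrics are area under the dose-response curve and its Z-transformed form.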

[5] = BET inhibitor-based combinations targeting novel dependencies in MECOM-rearranged (r) AML: HNT-34 cell line (AID 2202234); settings: HNT-34 AML viability, CellTiter-Glo luminescence, 48 h; series mostly up to 46 µM; also: nearly all actives have a fitted effect of over 35% in size
How it was run: as §2

[6] = BET inhibitor-based combinations targeting novel dependencies in MECOM-rearranged (r) AML: UCSD-AML1 cell line (AID 2202235); settings: UCSD-AML1 AML cells viability, CellTiter-Glo, 48 h; series mostly up to 46 µM; also: nearly all actives have a fitted effect of over 40% in size
How it was run: as §2

[7] = BET inhibitor-based combinations targeting novel dependencies in MECOM-rearranged (r) AML: AML-191 cell line (AID 2202236; also: nearly all actives have a fitted effect of over 35% in size); settings: AML-191 viability, CellTiter-Glo luminescence, 48 h; series mostly up to 46 µM
How it was run: as §1

[8] = BET inhibitor-based combinations targeting novel dependencies in MECOM-rearranged (r) AML: AML-194 cell line (AID 2202237; also: nearly all actives have a fitted effect of over 40% in size); settings: AML-194 (MECOM-r AML) viability, CellTiter-Glo, 48 h; series mostly up to 46 µM
How it was run: as §1
Potency is read from the fitted curve at half-maximal effect.

COCCCN1CCC(NC(=O)c2cc(Cl)c(N)c3c2OCC3)CC1
inactive: activation [1] -6.16% | viability [2] 118% | Potency [3] | Potency [4] | Potency [5] | Potency [6] | Potency [7] | Potency [8]

COc1c2occc2cc2ccc(=O)oc12
active: Potency [3] 10.5 µM
inactive: activation [1] -0.837% and 22.7% | viability [2] 98.3% | Potency [4] | Potency [5] | Potency [6] | Potency [7] | Potency [8]

CC[C@]1(O)C[C@H]2CN(CCc3c([nH]c4ccccc34)[C@@](C(=O)OC)(c3cc4c(cc3OC)N(C=O)[C@H]3[C@@](O)(C(=O)OC)[C@H](OC(C)=O)[C@]5(CC)C=CCN6CC[C@]43[C@@H]65)C2)C1
inactive: activation [1] 54.7%
active: Potency [2] 0.833 µM | Potency [3] 0.166 µM | Potency [4] 0.166 µM | Potency [5] 0.209 µM | Potency [6] 0.235 µM | Potency [7] 0.263 µM | Potency [8] 0.296 µM

N#Cc1cc(NC(=O)Nc2nnc(-c3ccncc3)s2)ccc1-c1cn[nH]c1
inactive: activation [1] -26.3% | viability [2] 111% | Potency [3] | Potency [4] | Potency [5] | Potency [6] | Potency [7] | Potency [8]

CCOCC(O)COc1ccc(NC(=O)CC[S+](C)C)cc1 (stereo unspecified)
inactive: activation [1] -1.78% | viability [2] 62.2% | Potency [3] | Potency [4] | Potency [5] | Potency [6] | Potency [7] | Potency [8]

Cc1nc2cnc3ccc(C#Cc4cccnc4)cc3c2n1-c1ccc(C(C)(C)C#N)cc1
active: Potency [2] 1.66 µM | Potency [3] 2.95 µM | Potency [4] 0.742 µM | Potency [5] 0.525 µM | Potency [6] 0.296 µM | Potency [7] 0.59 µM | Potency [8] 0.468 µM
inactive: activation [1] 35.7%

c1cc(-c2cnn3cc(-c4ccc(OCCN5CCCCC5)cc4)cnc23)ccn1
inactive: activation [1] 46.6%
active: Potency [2] 8.33 µM | Potency [3] 8.33 µM | Potency [4] 0.0833 µM | Potency [5] 1.66 µM | Potency [6] 9.34 µM | Potency [7] 8.33 µM | Potency [8] 9.34 µM

O=C(O)c1cc(O)c2c(c1)C(=O)c1cccc(O)c1C2=O
active: Potency [3] 5.9 µM
inactive: activation [1] -15.1% | viability [2] 115% | Potency [4] | Potency [5] | Potency [6] | Potency [7] | Potency [8]

Cc1ccc2c(=O)c3cccc(CC(=O)O)c3oc2c1C
inactive: activation [1] 16.3% | viability [2] 108% | Potency [3] | Potency [4] | Potency [5] | Potency [6] | Potency [7] | Potency [8]

CCN1CCN(C(=O)N[C@@H](C(=O)N[C@@H]2C(=O)N3C(C(=O)O)=C(CSc4nnnn4C)CS[C@H]23)c2ccc(O)cc2)C(=O)C1=O
inactive: activation [1] -7.34% | viability [2] 99.4% | Potency [3] | Potency [4] | Potency [5] | Potency [6] | Potency [7] | Potency [8]

CC1(C)Cc2c(sc(NC(=S)NC(=O)c3ccccc3)c2C(=O)O)CO1
inactive: activation [1] -34.5% | viability [2] 110% | Potency [3] | Potency [4] | Potency [5] | Potency [6] | Potency [7] | Potency [8]

Cc1cc2nc3c(=O)[nH]c(=O)nc-3n(CC(O)C(O)C(O)CO)c2cc1C (stereo unspecified)
inactive: activation [1] -37.4% | viability [2] 106% | Potency [3] | Potency [4] | Potency [5] | Potency [6] | Potency [7] | Potency [8]

CC(C)[C@H](CO)Nc1nc(Nc2cccc(Cl)c2)c2ncn(C(C)C)c2n1
active: Potency [1] 24.3 µM | Potency [2] 16.6 µM | Potency [3] 18.6 µM | Potency [4] 3.72 µM | Potency [5] 16.6 µM | Potency [6] 26.3 µM | Potency [7] 14.8 µM | Potency [8] 16.6 µM

COc1ccc(CCN(C)CCCOc2ccc(S(=O)(=O)c3[nH]c4ccccc4c3C(C)C)cc2)cc1OC
inactive: activation [1] -2.61%
active: Potency [2] 26.3 µM | Potency [3] 16.6 µM | Potency [4] 11.8 µM | Potency [5] 18.6 µM | Potency [6] 14.8 µM | Potency [7] 18.6 µM | Potency [8] 14.8 µM

Cc1cc(C2CCCCC2)n(O)c(=O)c1
inactive: activation [1] 25.4%
active: Potency [2] 18.6 µM | Potency [3] 10.5 µM | Potency [4] 4.17 µM | Potency [5] 10.5 µM | Potency [6] 16.6 µM | Potency [7] 11.8 µM | Potency [8] 10.5 µM

COc1cccc(OC)c1-c1cc(C(=O)NC2(C(=O)O)C3CC4CC(C3)CC2C4)nn1-c1ccnc2cc(Cl)ccc12 (stereo unspecified)
inactive: activation [1] -14.3% | viability [2] 114% | Potency [3] | Potency [4] | Potency [5] | Potency [6] | Potency [7] | Potency [8]

C[C@H](NC(=O)c1sccc1OCc1ccc(Cl)cc1)c1ccccc1
active: Potency [2] 16.6 µM | Potency [4] 13.2 µM
inactive: activation [1] 16.4% | Potency [3] | Potency [5] | Potency [6] | Potency [7] | Potency [8]
